USP8 block – human USP8 deubiquitinase inhibition. P40818. AID 1645853. purified USP8, Ub-rhodamine cleavage fluorescence, 30 min. inhibition, % at 20 µM. 4.2% of 47,000 active
OTUD3 block – inhibitors of human OTUD3 deubiquitinase; Q5T2D3; purified OTUD3, Ub-rhodamine fluorescence, 2 h; inhibition, % at 25 µM; 0.7% of 47,000 active; AID 1645858
USP7 block – human USP7 deubiquitinase inhibition; purified USP7, Ub-rhodamine cleavage fluorescence; Q93009; inhibition, % at 20 µM; AID 1645854; 0.3% of 47,000 active
UCHL1 block – blocks human UCHL1 ubiquitin-rhodamine cleavage. P09936. purified UCHL1, Ub-rhodamine cleavage fluorescence. inhibition, % at 20 µM. 0.2% of 47,000 active
Target sequence (P09936 whole entry, looked up): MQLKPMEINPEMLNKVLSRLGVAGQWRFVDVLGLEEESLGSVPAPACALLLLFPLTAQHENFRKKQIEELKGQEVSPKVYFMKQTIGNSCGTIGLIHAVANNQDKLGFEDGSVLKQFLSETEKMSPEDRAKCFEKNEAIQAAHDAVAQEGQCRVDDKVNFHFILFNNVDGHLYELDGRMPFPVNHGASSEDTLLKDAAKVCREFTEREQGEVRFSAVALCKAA
USP10 block – inhibitors of human USP10 deubiquitinase; Q14694; purified USP10, Ub-rhodamine fluorescence, 60 min; inhibition, % at 20 µM; 1.1% of 47,000 active
* = called active by the depositor. Only some compounds are listed: those with a hit (about 4.9% of all), similar ones and a draw of the others. Rule as the data show it: active = inhibition above about 30%; inactive = the rest.

SMILES | USP8 block | OTUD3 block | USP7 block | UCHL1 block | USP10 block
O=C(COc1ccc(Cl)cc1)Nc1ccc2c3c(cccc13)CC2 | 14 | -18 | 0 | -4 | -2
COc1ccc(C2CC(c3ccccc3O)=NC3(CCN(C(C)=O)CC3)N2)cc1 (stereo unspecified) | 25 | 0 | -8 | -1 | -5
Cc1nn2c(C)c(C(=O)Nc3ccccc3Cl)nnc2c1-c1ccccc1 | 12 | 12 | 9 | 4 | -1
CC(C)c1ccc(S(=O)(=O)N2CCCC(c3nc(-c4cccnc4)no3)C2)cc1 (stereo unspecified) | 3 | 29 | 9 | 11 | 6
Cc1nc(-c2ccccc2Cl)sc1C(=O)N[C@H](CO)c1ccccc1 | -10 | -6 | 3 | 2 | 0
Nc1c(-c2nc(-c3ccc(F)cc3)no2)nnn1-c1ccccc1F | 35* | 1 | 8 | 1 | 1
O=C(O)c1ccccc1CN1C(=O)C2CCCN2C(=O)c2ccccc21 (stereo unspecified) | 16 | 12 | 5 | 2 | 0
CC(=O)c1ccc(N2CCN(C(=O)Cn3c(=O)[nH]c4ccccc4c3=O)CC2)cc1 | 2 | 3 | 1 | 0 | 2
COc1ccccc1CNc1nnc(-c2nc(C3CC3)no2)c2ccccc12 | 14 | 5 | 1 | 8 | 7
Cc1cc2cc(CNc3ncnc4c3nnn4C)ccc2[nH]1 | 10 | -33 | -6 | -1 | -11
CCNC(=O)c1ccc(N2CCNCC2)c(NS(=O)(=O)c2cc(C)ccc2C)c1 | 36* | 3 | -2 | -2 | -3
NC(=O)c1ccc(CN2CCC3(CC2)CC3c2nnc(-c3cccc(F)c3)o2)cc1 (stereo unspecified) | -15 | 2 | -2 | -3 | -4
CC(C)(C)c1nc(SCc2nc(N)nc(Nc3ccccc3)n2)n[nH]1 | -2 | -11 | -1 | 0 | -1
O=C(Cn1nc2ccc(C(=O)NCc3ccccc3)cn2c1=O)Nc1ccc2c(c1)OCO2 | 1 | 3 | 2 | 1 | 12
Cc1ccc(Cn2c(=O)n(CCCC(=O)NC3CCN(Cc4ccccc4)CC3)c(=O)c3ccccc32)cc1 | 5 | 3 | -1 | 4 | 1
COc1cc2c(C#N)c(OC)nc3c2c(n1)NC(C)(c1ccc(Br)cc1)N3 (stereo unspecified) | 85* | -29 | -8 | -4 | -7
CC(C)Cc1cc(-c2nnc3sc(-c4ccco4)nn23)n[nH]1 | 35* | 41* | 7 | 10 | 10
CS(=O)(=O)Nc1cccc(CNC(=O)c2nc(-c3ccccc3)n(-c3ccccc3)n2)c1 | 38* | -12 | -2 | -1 | 1
O=[N+]([O-])c1cccc(C2=NS(=O)(=O)c3ccccc3N2)c1 | -1 | 7 | 1 | 2 | 3
COc1ccc(NC(=O)Cn2c(=O)n(CCC(=O)N3CCc4ccccc4C3)c(=O)c3ccccc32)cc1Cl | 55* | 23 | 9 | 6 | 17
O=C(CCCC(=O)c1ccccc1)Nc1ccc2c(c1)CCC2 | -43 | 2 | -24 | 4 | 4
O=C(Nc1cccc(F)c1)c1c(O)c2cnn(Cc3ccccc3)c2[nH]c1=O | 61* | -5 | 2 | -4 | 11
O=C1C(NS(=O)(=O)Cc2ccc(Cl)cc2)CCN1c1ccccc1 (stereo unspecified) | 31* | 9 | 16 | 9 | 5
O=C(Cn1cc(S(=O)(=O)Cc2ccccc2)c2ccccc21)NC1CCCCC1 | 30* | -14 | -6 | -3 | -2
Cc1sc2ncnc(NS(=O)(=O)c3ccc(Cl)cc3)c2c1C | 11 | 2 | -54 | -5 | -5
SMILES | USP8 block | OTUD3 block | USP7 block | UCHL1 block | USP10 block
Cc1cccc(NC(=O)Cn2c(=O)n(Cc3ccc(C(=O)NC4CCN(Cc5ccccc5)CC4)cc3)c(=O)c3ccccc32)c1 | -9 | -49 | 3 | -5 | -5
CC1=C(C(=O)OC2CCCCCC2)C(c2ccccc2[N+](=O)[O-])CC(=O)N1 (stereo unspecified) | 62* | -3 | -6 | 1 | 3
O=C(Nc1cc(F)ccc1F)c1cc(-c2cccnc2)n[nH]1 | 5 | 4 | 10 | 0 | 12
O=C(Cn1c(=O)n(Cc2ccc(C(=O)NCc3ccco3)cc2)c(=O)c2ccccc21)Nc1ccc2c(c1)OCCO2 | 74* | 28 | -9 | 4 | 41*
Cc1ccc(S(=O)(=O)N[C@H](C(=O)N2CCC(C(=O)N[C@@H](Cc3c[nH]c4ccccc34)C(=O)O)CC2)C(C)C)cc1 | 4 | 0 | -1 | -3 | -1
CSc1nc2ncn(CC(=O)Nc3cccc(Cl)c3)c(=O)c2s1 | 33* | 4 | 4 | 0 | 0
C[C@@H](c1ccccc1)N1C(=O)N[C@@H](CCC(=O)Nc2ccc3c(c2)OCO3)C1=O | 52* | 2 | 0 | 0 | 1
Cc1ccc(CNC(=O)NC2CCN(c3ccccc3)C2=O)cc1 (stereo unspecified) | 32* | 16 | 9 | 3 | 6
O=C(/C=C/c1c(F)cccc1Cl)N1CCc2ccccc2C1 | 93* | 30 | 0 | 6 | 9
CCn1ncc(-c2ccnc3cc(C(=O)N4CCN(Cc5ccc(F)cc5)CC4)nn23)c1C | 60* | 12 | -53 | 10 | -4
CCOC(=O)N1CCN(C(=O)c2ccc(NCc3ccc(F)cc3)c(S(=O)(=O)Nc3cccc(C(F)(F)F)c3)c2)CC1 | 17 | 0 | 8 | 8 | 56*
CS(=O)(=O)N[C@@H]1C[C@@H]2CO[C@H](c3ccccc3)C[C@@H]2C1 | 2 | 11 | 6 | 6 | 2
Cc1cccc(Cn2c(C)nc3c(NS(=O)(=O)c4ccc(Cl)cc4)c(C)c(C)cc32)c1 | 8 | 16 | 0 | -1 | 4
COc1cccc(NC(=O)Cn2c(=O)n(CCCC(=O)NCc3ccco3)c(=O)c3ccccc32)c1 | 4 | 16 | -1 | 1 | 5
CCCCCCCC[C@@H](C)[C@@H]1OC(=O)[C@H](CO)NC(=O)[C@H](C(=O)c2c[nH]c3ccccc23)NC(=O)[C@@H](CCC(=O)O)NC(=O)[C@H]1C | 0 | 4 | -6 | 2 | 24
COc1ccc(-c2nn(-c3ccccc3)c3[nH]c(=O)c(CNCc4cccs4)cc23)cc1OC | 78* | -13 | 4 | -3 | -10
CN(CC(=O)Nc1ccc2c(c1)OCO2)S(=O)(=O)c1cccs1 | 50* | 5 | 0 | -1 | -1
Cc1ccc(-c2nc(SCC(=O)c3c(N)n(C4CC4)c(=O)[nH]c3=O)n[nH]2)cc1 | 5 | -25 | -10 | 1 | 3
COc1cccc(NC(=O)Cn2c3ccccc3n3c(=O)cc(-c4ccccc4)nc23)c1 | 88* | 10 | 27 | 3 | 49*
O=C(Nc1ccc(F)cc1)c1c(O)c2cnn(Cc3ccccc3)c2[nH]c1=O | 42* | 4 | 4 | 0 | 6
CC(C)CCC(=O)N1CCC(N2CC(=O)N(C(C)c3ccccc3)C2)CC1 (stereo unspecified) | 7 | 4 | 2 | 1 | -2
C[C@]12CN(Cc3cccc4cccnc34)C[C@H]1NC(=O)c1ccccc1C2=O | 44* | -2 | 1 | 0 | 0
CCCNC(=O)c1ccc2c(c1)NC(=O)C1CCC(=O)N21 (stereo unspecified) | 22 | 12 | 8 | 2 | 0
Cn1nc(Cn2ccnc2)c2c1CN(C(=O)c1ccc(F)cc1)C2 | -122 | 9 | 4 | 2 | 1
Cc1ccc(C(=O)NC(C(=O)OCC(=O)c2cc(C)n(-c3ccc4c(c3)OCO4)c2C)C(C)C)cc1 (stereo unspecified) | 52* | 8 | 7 | 5 | 4
Cc1ccc(NCc2cc3c(C(C)(C)C)nn(-c4ccc(Cl)cc4)c3[nH]c2=O)cc1 | 84* | 13 | 7 | 10 | 15
COc1ccc(OC)c(NC(=O)c2cnc(NCc3ccccc3F)nc2C)c1 | 33* | -12 | -15 | 1 | -2
Cc1ccc(NC(=O)CC2=NC(=O)C(CC(=O)Nc3ccccc3C)S2)cc1 (stereo unspecified) | 39* | 3 | -1 | 3 | 20
